Of roughly 7,900 targets only a part is listed; those with a hit were picked by preference. About 0.6% of all pairs of compound and target were hits.
Assays:
Experiment in all cases: log2 fold change, soluble protein after heating vs DMSO (PISA); higher = thermal stabilisation; K562 cells, 10 uM, 30 min; active = over 0.2 and 3.5 SD of the protein, either way, in both replicates (recomputed)
[1] = compound: C1=CC=C(C=C1)[C@H](COC2=CC3=C(C=C2)NC(=O)N3)NC(=O)C4=CC=CN(C4=O)CC5=CC(=C(C=C5)F)F
How it was run: (§1)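 K562 cells at 2×10^6 cells/mL were treated with 10 μM compound for 30 min. Aliquots were heated for 3 min across 48°C-58°C, pooled, and extracted in PBS with 0.5% NP-40 at 4°C; soluble protein was the supernatant after 21,000xg for 90 min. Soluble protein was quantified by TMTpro 16plex LC-MS/MS with channel sums equalised, and reported as log2 fold change in thermal stability against DMSO controls, with values from duplicates.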

[2] = compound: CC1=C(SC2=C1C(=N[C@H](C3=NN=C(N32)C)CC(=O)N)C4=CC=C(C=C4)Cl)C
How it was run: as §1

[3] = compound: CC1=C2C(=CC=C1)N=C(N(C2=O)C3=CC=CC=C3C)CN4C=NC5=C(N=CN=C54)N
How it was run: as §1

[4] = compound: Cc1sc2c(c1C)C(c1ccc(Cl)cc1)=N[C@@H](CC(=O)OC(C)(C)C)c1nnc(C)n1-2
How it was run: as §1

[5] = compound: c1ccc([C@@H]2C[C@H]2NC2CCNCC2)cc1
How it was run: as §1

Measured: log2 fold change

AHCYL1 (UniProt O43865)
UniProt O43865, sequence (O43865 whole entry, looked up): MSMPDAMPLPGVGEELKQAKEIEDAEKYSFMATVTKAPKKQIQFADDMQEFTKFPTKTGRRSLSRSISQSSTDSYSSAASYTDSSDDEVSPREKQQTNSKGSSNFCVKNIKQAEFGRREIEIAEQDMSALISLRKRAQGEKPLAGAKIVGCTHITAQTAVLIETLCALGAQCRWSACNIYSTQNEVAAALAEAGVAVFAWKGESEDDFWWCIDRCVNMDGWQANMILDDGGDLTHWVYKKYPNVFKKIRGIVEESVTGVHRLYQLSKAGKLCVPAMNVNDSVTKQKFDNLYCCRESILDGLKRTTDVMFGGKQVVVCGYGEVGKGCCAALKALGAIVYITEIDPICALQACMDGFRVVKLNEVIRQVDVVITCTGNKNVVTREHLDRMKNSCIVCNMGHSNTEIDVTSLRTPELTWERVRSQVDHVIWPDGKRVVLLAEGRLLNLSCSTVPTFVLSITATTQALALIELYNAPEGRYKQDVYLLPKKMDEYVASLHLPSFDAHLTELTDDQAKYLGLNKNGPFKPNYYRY
inactive: [1] 0.057 | [2] -0.004 | [3] 0.014 | [4] -0.03 | [5] -0.037

ACP2 (UniProt P11117)
inactive: [1] 0.027 | [2] -0.023 | [3] 0.008 | [4] -0.023 | [5] 0.024

BECN1 (UniProt Q14457)
UniProt Q14457, sequence (Q14457 whole entry, looked up): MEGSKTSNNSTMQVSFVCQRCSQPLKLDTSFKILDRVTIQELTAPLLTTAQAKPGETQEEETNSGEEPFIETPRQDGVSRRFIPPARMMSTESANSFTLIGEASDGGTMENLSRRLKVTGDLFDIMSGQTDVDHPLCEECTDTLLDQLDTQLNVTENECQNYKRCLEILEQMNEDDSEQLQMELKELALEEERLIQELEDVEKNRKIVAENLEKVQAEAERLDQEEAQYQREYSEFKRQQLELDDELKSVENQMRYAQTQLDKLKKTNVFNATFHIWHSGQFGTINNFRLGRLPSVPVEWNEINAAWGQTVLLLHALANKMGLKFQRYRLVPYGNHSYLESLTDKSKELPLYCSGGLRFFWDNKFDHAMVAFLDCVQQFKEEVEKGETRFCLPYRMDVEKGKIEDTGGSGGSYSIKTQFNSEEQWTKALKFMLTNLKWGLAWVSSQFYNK
inactive: [1] -0.071 | [2] 0.061 | [3] -0.017 | [4] 0.021 | [5] 0.05

ATP6V0A1 (UniProt Q93050)
inactive: [1] 0.281

ATP6V0A2 (UniProt Q9Y487)
inactive: [1] 0.018 | [2] -0.044 | [3] -0.007 | [4] -0.059 | [5] -0.014

ADRM1 (UniProt Q16186)
inactive: [1] 0.007 | [2] -0.062 | [3] -0.001 | [4] -0.019 | [5] -0.01

ATP1A4 (UniProt Q13733)
inactive: [1] -0.084 | [2] -0.142 | [3] 0.035 | [4] 0.036 | [5] 0.056

ATP6V1H (UniProt Q9UI12)
inactive: [1] -0.003 | [2] 0.065 | [3] 0.029 | [4] -0.019 | [5] -0.116

ATG4B isoform 2 (UniProt Q9Y4P1)
inactive: [1] -0.079 | [2] 0.056 | [3] 0.166 | [4] 0.188 | [5] 0.07

ALDH18A1 (UniProt P54886)
inactive: [1] -0.107 | [2] -0.038 | [3] 0.028 | [4] 0.018 | [5] 0.02

ADD2 isoform 9 (UniProt P35612)
inactive: [1] 0.02

ATP7B (UniProt P35670)
inactive: [1] 0 | [2] 0.094 | [3] 0.014 | [4] 0.022 | [5] 0.076

ATXN7L3 isoform 2 (UniProt Q14CW9)
inactive: [1] -0.156

ATP11A (UniProt P98196)
inactive: [1] 0.001 | [2] -0.003 | [3] 0.085 | [4] -0.034 | [5] 0.062

ATP23 (UniProt Q9Y6H3)
inactive: [1] -0.023 | [2] -0.031 | [3] -0.009 | [4] -0.052 | [5] -0.053

ABHD11 (UniProt Q8NFV4)
inactive: [1] -0.008 | [2] 0.127 | [3] 0.136 | [4] -0.12 | [5] -0.037

BTBD6 (UniProt Q96KE9)
UniProt Q96KE9, sequence (Q96KE9 whole entry, looked up): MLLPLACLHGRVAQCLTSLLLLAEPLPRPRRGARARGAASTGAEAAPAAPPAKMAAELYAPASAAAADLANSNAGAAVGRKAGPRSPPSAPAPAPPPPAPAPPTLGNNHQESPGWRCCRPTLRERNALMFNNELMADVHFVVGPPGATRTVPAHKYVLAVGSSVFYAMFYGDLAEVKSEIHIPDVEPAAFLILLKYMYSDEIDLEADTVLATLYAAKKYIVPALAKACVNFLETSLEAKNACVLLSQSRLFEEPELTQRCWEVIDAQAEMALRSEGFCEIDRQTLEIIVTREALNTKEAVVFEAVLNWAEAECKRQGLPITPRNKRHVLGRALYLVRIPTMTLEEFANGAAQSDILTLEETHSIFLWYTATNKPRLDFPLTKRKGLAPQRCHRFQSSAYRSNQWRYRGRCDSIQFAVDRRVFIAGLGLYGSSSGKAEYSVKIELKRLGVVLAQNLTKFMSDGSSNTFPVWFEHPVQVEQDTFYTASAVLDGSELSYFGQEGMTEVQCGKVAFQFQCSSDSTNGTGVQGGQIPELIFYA
inactive: [1] 0.12 | [2] 0.073 | [3] 0.04 | [4] -0.117 | [5] -0.099

BCLAF1 (UniProt Q9NYF8)
UniProt Q9NYF8, sequence (Q9NYF8 whole entry, looked up): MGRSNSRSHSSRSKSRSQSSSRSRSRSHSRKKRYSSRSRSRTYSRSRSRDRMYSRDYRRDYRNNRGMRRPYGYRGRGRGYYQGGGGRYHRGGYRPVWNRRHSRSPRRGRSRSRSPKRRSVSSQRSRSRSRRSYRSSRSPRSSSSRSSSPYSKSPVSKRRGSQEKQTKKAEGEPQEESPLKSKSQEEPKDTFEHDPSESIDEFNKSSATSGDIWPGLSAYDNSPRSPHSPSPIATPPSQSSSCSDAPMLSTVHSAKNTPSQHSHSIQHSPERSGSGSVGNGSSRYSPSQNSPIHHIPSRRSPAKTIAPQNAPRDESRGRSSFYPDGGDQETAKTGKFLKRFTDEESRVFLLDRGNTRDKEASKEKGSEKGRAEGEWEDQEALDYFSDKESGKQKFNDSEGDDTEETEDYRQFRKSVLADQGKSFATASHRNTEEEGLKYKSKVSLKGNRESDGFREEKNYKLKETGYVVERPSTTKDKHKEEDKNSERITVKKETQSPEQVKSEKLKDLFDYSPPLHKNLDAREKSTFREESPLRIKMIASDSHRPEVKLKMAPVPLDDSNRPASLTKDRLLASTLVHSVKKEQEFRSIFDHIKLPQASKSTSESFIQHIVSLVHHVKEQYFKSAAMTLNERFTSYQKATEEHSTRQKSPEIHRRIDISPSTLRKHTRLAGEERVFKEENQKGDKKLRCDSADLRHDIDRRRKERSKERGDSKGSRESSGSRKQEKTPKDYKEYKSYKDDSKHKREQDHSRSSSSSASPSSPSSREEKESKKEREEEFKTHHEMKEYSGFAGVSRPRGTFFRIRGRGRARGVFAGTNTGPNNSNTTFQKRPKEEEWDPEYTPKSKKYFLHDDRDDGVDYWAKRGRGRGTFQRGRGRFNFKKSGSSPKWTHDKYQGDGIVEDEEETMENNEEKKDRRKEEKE
inactive: [1] 0.031 | [2] 0.027 | [3] -0.118 | [4] -0.013 | [5] 0.047

ALG11 (UniProt Q2TAA5)
inactive: [1] 0.001 | [2] 0.085 | [3] 0.144 | [4] -0.051 | [5] -0.021

BRIX1 (UniProt Q8TDN6)
inactive: [1] 0.093 | [2] -0.349 | [3] -0.242 | [4] 0.244 | [5] -0.007

BYSL (UniProt Q13895)
inactive: [1] 0.001 | [2] -0.085 | [3] -0.09 | [4] 0.02 | [5] -0.042

ANP32E (UniProt Q9BTT0)
UniProt Q9BTT0, sequence (Q9BTT0 whole entry, looked up): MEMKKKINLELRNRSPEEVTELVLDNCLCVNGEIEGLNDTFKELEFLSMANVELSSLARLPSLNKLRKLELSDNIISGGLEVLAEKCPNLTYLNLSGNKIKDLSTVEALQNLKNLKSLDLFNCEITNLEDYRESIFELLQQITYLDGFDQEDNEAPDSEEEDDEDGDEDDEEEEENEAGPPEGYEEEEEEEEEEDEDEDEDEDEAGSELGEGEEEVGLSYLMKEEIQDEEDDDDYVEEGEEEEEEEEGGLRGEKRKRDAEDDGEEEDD
inactive: [1] -0.092 | [2] -0.037 | [3] 0.14 | [4] -0.012 | [5] 0.075

AIFM2 (UniProt Q9BRQ8)
inactive: [1] 0.036 | [2] 0.047 | [3] 0.026 | [4] 0.045 | [5] 0

ARFIP1 isoform 2 (UniProt P53367)
inactive: [1] 0.009

ACSL4 (UniProt O60488)
inactive: [1] -0.08 | [2] 0.1 | [3] 0.132 | [4] 0.025 | [5] -0.031

AP2A2 isoform 2 (UniProt O94973)
inactive: [1] -0.021 | [2] -0.02 | [3] 0.04 | [4] 0.048 | [5] 0.028

ATP1A1 (UniProt P05023)
inactive: [1] 0.009 | [2] 0.051 | [3] -0.045 | [4] 0 | [5] -0.01

ABHD17A isoform 2 (UniProt Q96GS6)
inactive: [1] 0.029 | [2] 0.079 | [3] 0.122 | [4] -0.148 | [5] -0.012

ACO2 (UniProt Q99798)
UniProt Q99798, sequence (Q99798 whole entry, looked up): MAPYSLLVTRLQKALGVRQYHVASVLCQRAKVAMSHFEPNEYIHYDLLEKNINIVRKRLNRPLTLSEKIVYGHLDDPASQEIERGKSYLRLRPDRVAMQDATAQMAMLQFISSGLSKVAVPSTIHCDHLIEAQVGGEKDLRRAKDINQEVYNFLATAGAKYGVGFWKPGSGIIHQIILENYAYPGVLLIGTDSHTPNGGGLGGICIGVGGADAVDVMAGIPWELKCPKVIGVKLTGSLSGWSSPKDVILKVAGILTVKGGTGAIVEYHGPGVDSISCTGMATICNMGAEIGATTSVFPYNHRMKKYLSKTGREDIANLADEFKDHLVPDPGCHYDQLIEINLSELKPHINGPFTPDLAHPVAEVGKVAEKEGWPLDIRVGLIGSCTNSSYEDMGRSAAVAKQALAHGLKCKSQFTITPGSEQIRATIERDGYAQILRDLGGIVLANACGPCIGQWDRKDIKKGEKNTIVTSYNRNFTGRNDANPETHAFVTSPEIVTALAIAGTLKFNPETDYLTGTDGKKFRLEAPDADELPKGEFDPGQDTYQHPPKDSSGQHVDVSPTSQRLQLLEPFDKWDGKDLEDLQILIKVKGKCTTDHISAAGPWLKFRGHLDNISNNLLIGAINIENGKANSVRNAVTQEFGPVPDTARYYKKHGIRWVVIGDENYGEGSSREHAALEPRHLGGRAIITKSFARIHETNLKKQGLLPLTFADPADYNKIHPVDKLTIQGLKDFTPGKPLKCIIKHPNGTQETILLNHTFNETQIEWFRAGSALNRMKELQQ
inactive: [1] 0 | [2] 0.067 | [3] 0.044 | [4] -0.023 | [5] -0.046

ARL4A (UniProt P40617)
inactive: [1] -0.027

ABCA3 (UniProt Q99758)
inactive: [1] 0.239 | [2] 0.002 | [3] -0.05 | [4] 0.02 | [5] -0.035

AP2M1 (UniProt C9JTK4)
inactive: [1] -0.113 | [2] 0.083 | [3] 0.131 | [4] 0.136 | [5] -0.076

ARFGAP1 (UniProt Q8N6T3)
inactive: [1] 0.033 | [2] 0.077 | [3] 0.074 | [4] -0.064 | [5] -0.034

BRAP (UniProt Q7Z569)
inactive: [1] -0.058 | [2] 0.025 | [3] 0.05 | [4] 0.081 | [5] 0

ANKZF1 (UniProt Q9H8Y5)
inactive: [1] -0.113 | [2] -0.037 | [3] -0.01 | [4] 0.15 | [5] -0.008

AKR1C3 (UniProt P42330)
UniProt P42330, sequence (P42330 whole entry, looked up): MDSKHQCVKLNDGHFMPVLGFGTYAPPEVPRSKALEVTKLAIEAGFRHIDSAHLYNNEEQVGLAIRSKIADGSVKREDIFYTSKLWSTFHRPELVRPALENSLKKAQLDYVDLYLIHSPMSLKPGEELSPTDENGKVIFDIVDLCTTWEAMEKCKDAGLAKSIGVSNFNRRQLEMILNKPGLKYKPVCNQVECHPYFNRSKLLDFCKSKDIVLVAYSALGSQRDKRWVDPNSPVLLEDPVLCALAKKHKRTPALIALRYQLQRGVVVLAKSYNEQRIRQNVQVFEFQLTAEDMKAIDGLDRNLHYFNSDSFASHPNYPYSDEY
inactive: [1] 0.155 | [2] 0.049 | [3] 0.132 | [4] -0.038 | [5] -0.156

BCL9L (UniProt Q86UU0)
inactive: [1] 0.001 | [2] -0.028 | [3] 0.019 | [4] 0.051 | [5] 0.05

BZW1 isoform 3 (UniProt Q7L1Q6)
inactive: [1] -0.227 | [2] 0.002 | [3] 0.044 | [4] -0.044 | [5] -0.017

ATL2 (UniProt Q8NHH9)
inactive: [1] -0.019 | [2] 0.05 | [3] 0.091 | [4] -0.012 | [5] -0.077

ACP1 (UniProt P24666)
inactive: [1] -0.058 | [2] -0.026 | [3] 0.184 | [4] -0.041 | [5] -0.416

AP2A1 (UniProt O95782)
inactive: [1] -0.001 | [2] -0.021 | [3] -0.028 | [4] 0.047 | [5] -0.005

BZW2 (UniProt Q9Y6E2)
inactive: [1] -0.069 | [2] 0.042 | [3] 0.025 | [4] -0.033 | [5] -0.014

ALG5 (UniProt Q9Y673)
inactive: [1] -0.037 | [2] 0.1 | [3] 0.082 | [4] -0.06 | [5] -0.056

ATP5IF1 (UniProt Q9UII2)
UniProt Q9UII2, sequence (Q9UII2 whole entry, looked up): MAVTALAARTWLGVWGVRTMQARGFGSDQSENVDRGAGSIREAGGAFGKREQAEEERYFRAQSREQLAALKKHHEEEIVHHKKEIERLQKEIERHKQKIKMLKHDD
inactive: [1] 0.016 | [2] -0.087 | [3] -0.031 | [4] -0.013 | [5] -0.079

AHSA1 (UniProt O95433)
inactive: [1] -0.035 | [2] 0.063 | [3] 0.015 | [4] -0.024 | [5] -0.003

BMP2K (UniProt Q9NSY1)
inactive: [1] 0.015 | [2] 0 | [3] -0.018 | [4] 0.035 | [5] -0.001

ATOX1 (UniProt O00244)
UniProt O00244, sequence (O00244 whole entry, looked up): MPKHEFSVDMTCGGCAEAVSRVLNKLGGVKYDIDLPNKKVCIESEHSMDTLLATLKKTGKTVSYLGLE
inactive: [1] 0.033 | [2] 0.124 | [3] 0.101 | [4] -0.153 | [5] 0.008

ACSF3 (UniProt Q4G176)
inactive: [1] 0.037 | [2] 0.086 | [3] 0.12 | [4] -0.067 | [5] 0.063

BLOC1S3 (UniProt Q6QNY0)
inactive: [1] -0.048 | [2] 0.084 | [3] 0.088 | [4] -0.113 | [5] -0.06

AUH (UniProt Q13825)
inactive: [1] 0.015 | [2] 0.065 | [3] -0.116 | [4] -0.042 | [5] -0.001

ARHGAP1 (UniProt Q07960)
UniProt Q07960, sequence (Q07960 whole entry, looked up): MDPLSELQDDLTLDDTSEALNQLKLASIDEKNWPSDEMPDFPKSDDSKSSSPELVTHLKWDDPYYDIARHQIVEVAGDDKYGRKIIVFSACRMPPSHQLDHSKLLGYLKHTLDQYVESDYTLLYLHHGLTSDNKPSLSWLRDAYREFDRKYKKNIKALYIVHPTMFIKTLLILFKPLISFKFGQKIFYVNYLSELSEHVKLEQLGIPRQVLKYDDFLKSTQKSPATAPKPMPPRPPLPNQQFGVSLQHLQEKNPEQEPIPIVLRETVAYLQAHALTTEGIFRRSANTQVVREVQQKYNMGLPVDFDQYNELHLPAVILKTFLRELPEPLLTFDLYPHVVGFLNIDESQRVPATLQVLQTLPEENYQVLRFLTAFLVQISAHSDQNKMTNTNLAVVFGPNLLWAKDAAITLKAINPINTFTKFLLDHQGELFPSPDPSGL
inactive: [1] -0.02 | [2] 0.023 | [3] 0.047 | [4] -0.005 | [5] 0.002

AFG1L (UniProt Q8WV93)
inactive: [1] 0.025 | [2] 0.096 | [3] -0.008 | [4] -0.074 | [5] -0.129

AP2M1 (UniProt Q96CW1)
inactive: [1] -0.005 | [2] 0.03 | [3] -0.013 | [4] 0.006 | [5] 0.009

ARL3 (UniProt P36405)
inactive: [1] -0.002 | [2] 0.04 | [3] 0.038 | [4] -0.06 | [5] -0.005

BCCIP isoform 2 (UniProt Q9P287)
inactive: [1] -0.031 | [2] 0.002 | [3] -0.001 | [4] -0.035 | [5] 0.014

ALDH2 (UniProt P05091)
UniProt P05091, sequence (P05091 whole entry, looked up): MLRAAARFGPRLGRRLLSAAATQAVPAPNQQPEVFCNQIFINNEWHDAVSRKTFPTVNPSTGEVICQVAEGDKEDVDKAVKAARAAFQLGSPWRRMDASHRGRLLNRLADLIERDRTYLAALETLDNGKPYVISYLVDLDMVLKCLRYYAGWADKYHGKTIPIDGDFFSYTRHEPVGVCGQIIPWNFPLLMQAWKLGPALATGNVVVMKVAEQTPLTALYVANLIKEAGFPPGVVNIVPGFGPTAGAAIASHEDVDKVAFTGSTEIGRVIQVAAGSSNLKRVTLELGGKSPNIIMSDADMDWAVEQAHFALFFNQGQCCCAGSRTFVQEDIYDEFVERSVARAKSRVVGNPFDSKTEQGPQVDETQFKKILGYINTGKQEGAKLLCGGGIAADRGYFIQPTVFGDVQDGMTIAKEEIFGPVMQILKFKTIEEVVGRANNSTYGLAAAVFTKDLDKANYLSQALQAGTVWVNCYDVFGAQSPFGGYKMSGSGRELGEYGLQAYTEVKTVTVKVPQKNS
inactive: [1] 0.009 | [2] 0.065 | [3] 0.032 | [4] -0.043 | [5] -0.001
